Source: ChEMBL document CHEMBL1201862, “PubChem BioAssay data set” (2004)
The campaign covered roughly 400,000 compounds. About 2,100 (0.53%) were called active. Another 14% or so got no clear call; they are omitted. How the calls were made is not given here. The sample as a whole holds a higher share of actives than the screen did.

The compounds below were run against Ataxin-2 (Homo sapiens) (UniProt Q99700) (assay: qHTS for Inhibitors of ATXN expression.).
Assay type: functional

Sequence of Ataxin-2 (Homo sapiens) (Q99700 whole entry): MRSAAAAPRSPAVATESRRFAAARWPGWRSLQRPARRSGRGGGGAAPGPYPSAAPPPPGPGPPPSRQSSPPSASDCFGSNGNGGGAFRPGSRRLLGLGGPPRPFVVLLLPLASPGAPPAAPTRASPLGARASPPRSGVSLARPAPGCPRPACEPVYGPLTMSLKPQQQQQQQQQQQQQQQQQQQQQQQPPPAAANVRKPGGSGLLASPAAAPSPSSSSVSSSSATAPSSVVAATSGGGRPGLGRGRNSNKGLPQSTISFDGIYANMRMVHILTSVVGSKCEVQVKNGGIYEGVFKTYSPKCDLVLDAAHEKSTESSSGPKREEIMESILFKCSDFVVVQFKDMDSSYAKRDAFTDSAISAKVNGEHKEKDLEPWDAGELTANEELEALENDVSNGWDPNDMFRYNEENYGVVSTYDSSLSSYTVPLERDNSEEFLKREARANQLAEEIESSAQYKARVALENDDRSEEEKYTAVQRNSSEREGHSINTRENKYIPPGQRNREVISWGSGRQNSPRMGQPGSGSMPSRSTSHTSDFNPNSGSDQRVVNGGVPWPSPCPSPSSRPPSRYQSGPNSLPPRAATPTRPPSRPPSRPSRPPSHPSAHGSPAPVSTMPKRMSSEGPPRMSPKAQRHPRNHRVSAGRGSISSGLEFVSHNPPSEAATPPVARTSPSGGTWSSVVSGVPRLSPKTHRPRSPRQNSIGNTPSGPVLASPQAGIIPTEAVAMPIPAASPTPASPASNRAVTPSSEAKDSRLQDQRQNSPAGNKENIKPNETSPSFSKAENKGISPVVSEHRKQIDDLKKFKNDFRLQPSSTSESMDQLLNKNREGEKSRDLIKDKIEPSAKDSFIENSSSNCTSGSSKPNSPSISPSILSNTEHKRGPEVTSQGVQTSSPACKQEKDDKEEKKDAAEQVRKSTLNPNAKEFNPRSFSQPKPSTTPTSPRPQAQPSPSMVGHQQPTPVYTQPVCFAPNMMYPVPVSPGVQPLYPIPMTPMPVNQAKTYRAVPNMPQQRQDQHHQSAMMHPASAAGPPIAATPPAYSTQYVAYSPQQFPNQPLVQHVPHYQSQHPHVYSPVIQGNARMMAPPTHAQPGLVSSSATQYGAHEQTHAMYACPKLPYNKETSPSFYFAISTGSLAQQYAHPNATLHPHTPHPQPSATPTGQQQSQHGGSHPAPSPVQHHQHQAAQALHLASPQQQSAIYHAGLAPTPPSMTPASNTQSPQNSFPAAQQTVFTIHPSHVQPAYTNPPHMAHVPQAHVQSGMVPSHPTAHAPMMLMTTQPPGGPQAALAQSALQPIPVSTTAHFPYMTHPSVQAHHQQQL

SMILES	Potency
COc1ccc2nc3c(cc2c1)c(NC(=O)C1CCCO1)nn3CC(C)C (stereo not given)	inactive
N#Cc1ccccc1NC(=O)CSc1nc(-c2ccccc2)cc(C(F)(F)F)c1C#N	inactive
CCOc1ccc(C(=O)NCC(c2ccc(Cl)cc2)N2CCCCC2)cc1 (stereo not given)	14.1 µM (active)
COc1ccc(C(=O)Nc2ccc3ccccc3c2)c(OC)c1	inactive
COc1ccc(C(=O)N/N=C\c2coc3ccccc3c2=O)cc1	inactive
c1ccc(C2=NN(c3ccccc3)C(c3ccco3)C2)cc1 (stereo not given)	inactive
CCCCCCCCN1C(=O)[C@H](CC(=O)NCCC(C)C)C[C@@]2(C(=O)OCC)CCCC=C12	39.8 µM (active)
O=C(OCC(=O)N1CCCC1=O)C1CCN(S(=O)(=O)c2ccc(Cl)c(C(F)(F)F)c2)CC1	inactive
O=c1oc2c3c4c(cc2c2c1CCC2)OCCN4CCC3	inactive
CC(=O)c1cccc(NC(=O)C(C)OC(=O)c2cccc(S(=O)(=O)N3CCN(C)CC3)c2)c1 (stereo not given)	inactive
Cc1c(-c2ccc(Cl)cc2)c(=O)oc2c(CN3CCCC3)c(O)ccc12	inactive
O=C(NNc1ccccn1)C(c1ccccc1)c1ccccc1	inactive
COc1ccc(-c2sc3cc(OC)ccc3c2-c2ccc(OCCN3CCCCC3)cc2)cc1	25.1 µM (active)
Nc1c(N(CCC2=CCCCC2)C(=O)COc2ccc(F)cc2)c(=O)[nH]c(=O)n1Cc1ccccc1	39.8 µM (active)
Cc1cc2oc3cc(NCCC4CCCN4C)ccc3c(=O)c2cc1C (stereo not given)	inactive
Cc1c(CC(=O)NCCC(C)C)c(=O)oc2cc3c(cc12)CCC(C)(C)O3	39.8 µM (active)
COc1ccccc1/C=C/C=C1\Oc2c(ccc(O)c2CN(C)C)C1=O	inactive
CCCCn1c(=O)[nH]c2nc3cc(N)ccc3nc2c1=O	inactive
CC(=O)/N=c1\c(C#N)cc2c(=O)n3ccccc3nc2n1Cc1ccccc1	inactive
COc1cc(O)c(C(=O)/C=C/c2ccccc2)c(OC)c1	35.5 µM (active)
COc1ccc(-c2ccc3c(N)c(C(=O)Nc4cc(F)ccc4C)sc3n2)cc1	inactive
C=CCN1CCN(C(=O)CSc2ccccc2)CC1	inactive

SMILES	Potency
O=C(Nc1ccc2nc3n(c(=O)c2c1)CCCCC3)c1cc([N+](=O)[O-])ccc1F	39.8 µM (active)
CCCNS(=O)(=O)c1ccc2nc(NC(=O)c3ccc(F)cc3)sc2c1	39.8 µM (active)
O=C1C(Nc2ccccc2)=C/C(=N/S(=O)(=O)c2cccs2)c2ccccc21	8.91 µM (active)
CCOc1ccc(-c2oc3ccc(C)cc3c(=O)c2O)cc1	inactive
CCCC(/C=C/c1ccc(OC(C)=O)cc1)=C1/c2ccccc2C(=O)N1c1ccccc1	inactive
O=C(O)C(=O)/C(=C\c1cccc(Cl)c1)c1ccc2ccccc2n1	inactive
O=C(c1ccc(Cl)cc1)C1CCN(C(=O)c2ccccc2F)CC1	inactive
COc1ccccc1[C@@H]1C(c2cccc(Cl)c2)=NN(c2ccccc2)[C@H]1C(=O)N1CCOC1=O	inactive
Cc1cccc2cc(C#N)c(NCCNS(=O)(=O)c3ccccc3)nc12	inactive
N#CC(C#N)=c1ccc2c(c1)NC1(CCCCC1)N=2	12.6 µM (active)
O=C1c2cccc3c(N4CCCCC4)ccc(c23)C(=O)N1c1ccc(O)cc1	inactive
COc1ccc(OC(C)C(=O)Nc2ccc(F)cc2F)cc1 (stereo not given)	inactive
Brc1ccc2ncc(Br)cc2c1	inactive
CC1=NN(c2ccccc2)C(=O)/C1=C/C=C/c1ccc(N(C)C)cc1	17.8 µM (active)
COc1ccc(CC2(CO)CCN(Cc3ccc4c(c3)CCO4)CC2)cc1	inactive
O=c1cc(-c2ccccc2)c2ccc(O)cc2o1	inactive
N=c1c(C(=O)NCC2CCCO2)cc2c(=O)n3ccccc3nc2n1Cc1cccnc1 (stereo not given)	inactive
C=CCn1c(=O)c(C#N)cc2c(=O)n3ccccc3nc21	inactive
CCOC(=O)c1cc2c(=O)n3ccccc3nc2n(CCOC)/c1=N\C(=O)C(C)(C)C	inactive
O=C(CCl)/N=c1\sccn1Cc1ccccc1Cl	31.6 µM (active)
CCc1ccc(-c2cc(C(F)(F)F)n3nc(C(=O)Nc4c(C)nn(Cc5ccccc5Cl)c4C)cc3n2)s1	inactive
FC(F)(F)c1cnc(NNC(=S)Nc2ccccc2)c(Cl)c1	inactive

SMILES	Potency
CC(C)(C)c1ccc(OCC(=O)Nc2cccc(S(=O)(=O)NC3=NCCCCC3)c2)cc1	inactive
O=C(NC1CCCCC1)c1cccc2c1C(=O)c1ccc(N3CCC(Cc4ccccc4)CC3)cc1S2(=O)=O	inactive
CCC(C)NC(=O)c1oc2ccc(S(=O)(=O)N3CCC4(CC3)OCCO4)cc2c1C (stereo not given)	inactive
COC(=O)c1cc(N2CCN(C)CC2)nc2ccccc12	inactive
O=C(OCCN1C(=O)c2cccc3c(N4CCOCC4)ccc(c23)C1=O)c1ccccc1Cl	inactive
Cc1c(C(=O)Nc2nc3ccccc3[nH]2)oc2ccccc12	39.8 µM (active)
CC(C)c1noc(-c2ccccc2OCC(=O)Nc2ccccc2[N+](=O)[O-])n1	39.8 µM (active)
CCn1c(SCC(=O)Nc2cccc(Cl)c2)nnc1-c1nonc1NC(C)=O	inactive
CCCCN1C(=O)c2cccc3cc(O)cc(c23)C1=O	inactive
COc1cccc2c1C(=O)c1c(O)c3c(c(O)c1C2=O)C[C@](O)(C(=O)CO)C[C@H]3O[C@@H]1C[C@H](N)[C@H](O)[C@H](C)O1	0.794 µM (active)
COc1ccccc1N1CCN(C2CCCN(C(=O)c3csc(C)n3)C2)CC1 (stereo not given)	inactive
CCN(CCn1cccn1)C(=O)CC1C(=O)NCCN1Cc1ccc(F)cc1 (stereo not given)	inactive
CC1Nc2ccccc2C(=O)N1NS(C)(=O)=O (stereo not given)	inactive
CCOc1ccc2nc(O)c(CN(Cc3cccs3)Cc3nnnn3C(C)(C)CC)cc2c1	35.5 µM (active)
COc1ccc2[nH]c3nc(SCc4nnc(-c5ccc(C)cc5)o4)nnc3c2c1	22.4 µM (active)
O=C(NC(c1ccc(Cl)cc1)c1cccnc1)C1CCN(CCOc2ccc(Cl)cc2Cl)CC1 (stereo not given)	39.8 µM (active)
CN(C)c1ccc(C=Cc2cnccn2)cc1	inactive
N=c1oc2ccccc2cc1-c1nc(-c2ccccc2)cs1	inactive
O=C(CCCCCn1c(=S)[nH]c2ccc(N3CCOCC3)cc2c1=O)NCc1ccccc1	inactive
CCN(CC)S(=O)(=O)c1cc(NC(=O)C2CC(=O)N(Cc3ccccc3)C2)ccc1Cl (stereo not given)	inactive
CC(=O)Nc1sc(/C(C#N)=C/c2ccc(Cl)c(Cl)c2)nc1-c1ccc(C)cc1	inactive
